Source: PubChem BioAssay
Tg IFNy HTS – T. gondii growth inhibition with IFN-gamma, primary screen, cell-based; activity change, negative = inhibition, % (test concentration not listed); hit rate 3.8% among 69,000; Toxoplasma gondii growth in IFN-gamma-treated host cells; hits give low values; in the data active = activity change below about -70%, passing the limit was not always enough;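 also: host cells are HeLa cells infected with Toxoplasma gondii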
Numbers without * were called inactive; i = inactive; ! = a repeat was not active. The full list was thinned out, with hits kept by preference.

SMILES | Tg IFNy HTS
CC1Cc2ccccc2N1c1ncnc2c1nnn2Cc1ccccc1Cl (centres undefined) | -94.3*
CCn1c(=O)c(C(=O)Nc2ccccc2OC)c(O)c2ccccc21 | 70.1
COc1ncccc1-c1nn(C)c2ccc(C)cc12 | 7.3
CN1C/C=C/CCOc2cccc(c2)-c2ccnc(n2)Nc2cccc(c2)C1 | -84.2*
CCOC(=O)c1nc(NCCc2cc(OC)ccc2OC)c2ccccc2n1 | 5.9
Cc1ccc(-c2nnc(CNC(=O)c3ccccc3)o2)cn1 | -39.2
COc1ccc(-c2nc(C)c(CCNS(=O)(=O)c3cc(Cl)ccc3Cl)s2)cc1OC | i
CO[C@@H]1CN(C)C(=O)c2cc(NC(=O)c3ccc(Oc4ccccc4)cc3)ccc2OC[C@H](C)NC[C@H]1C | -121.8*
CCCCOC(=O)c1ccc(NC(=O)CSc2nnnn2C2CCCCC2)cc1 | 13.3
C[C@@H]1CCCCO[C@H](CN(C)C(=O)c2ccncc2)[C@@H](C)CN([C@H](C)CO)C(=O)c2cc(NS(=O)(=O)c3cccs3)ccc2O1 | 76.1
N#Cc1ccc(C#CCOC(=O)Nc2ccc(OC(F)(F)F)cc2)cc1 | 34.4
Cc1cc(CSc2nc3ccccc3[nH]2)c(C)cc1CSc1nc2ccccc2[nH]1 | -96.1*
COc1ccc(CN2C3(CCN(C(=O)N4CCOCC4)C3)c3ccccc3S2(=O)=O)cc1 (centres undefined) | -4.1
CN(C)CC1(O)CCN(C(=O)c2cc(-c3ccccc3)nc3ccccc23)C1 (centres undefined) | -4.9
COCCN1C(=O)CCc2cc(NS(=O)(=O)c3ccc4c(c3)CCC4)ccc21 | -63.2
CC(NC(=O)c1cc(-c2ccc(F)cc2)no1)c1nc2ccccc2n1C(C)C (centres undefined) | -10.4
COc1ccc(C(=O)c2sc(=S)n(-c3ccccc3)c2N)cc1 | 325.3
Cn1c(-c2ccc(Cl)cc2)n[nH]c1=S | -96.9*
CC(NC(=O)CCNC(=O)c1ccccc1F)c1ncn[nH]1 (centres undefined) | 5.2
CC(C)CC(O)C1CCN(Cc2cn[nH]c2-c2ccc(F)cc2)CC1 (centres undefined) | 4.9
O=C(NCC1(O)CCCNCC1)c1cc(-c2ccccc2)on1 (centres undefined) | 5.8
COCC(=O)N1CCO[C@]2(CCC[C@H]2COc2cccnc2)C1 | 0.0
C=C1/C(=C\C=C2\CCC[C@]3(C)[C@@H]([C@H](C)CCCC(C)C)CC[C@@H]23)C[C@@H](O)C[C@@H]1O | -63.3
CCC(=O)Nc1cccc(C(=O)N2CCC[C@H]2CO)c1 | 5.2
CN(C)c1nc(Oc2ccc(=O)n(-c3ccccc3)n2)nc(N2CCCC2)n1 | -59.8
SMILES | Tg IFNy HTS
CS(=O)(=O)N1C[C@@H]2N[C@H](C1)[C@@H]2c1ccc(-c2ccccc2)cc1 | -67.0
CC(Oc1ccccc1-c1ccc(-c2ccn[nH]2)cc1)C(N)=O (centres undefined) | 13.0
CCCc1cc(CNC(=O)c2cnc(C)nc2C)on1 | -2.1
COCCSc1nnc(NC(=O)COc2ccc3c(c2)OCO3)s1 | -83.0*
CCOc1ccc(-c2nc(CSc3nc4c(=O)[nH]cnc4n3C)c(C)o2)cc1 | -12.7
Cn1cc(S(=O)(=O)Nc2ccccc2N2CCOCC2)c(C(F)(F)F)n1 | -23.8
CCOc1cc(C(=O)N2CCc3c([nH]c4ccccc34)C2c2ccccc2)cc(OCC)c1OCC (centres undefined) | -114.8*
CC(C)N1CC2(CCOCC2)c2cc(NC(=O)c3ccco3)ccc21 | 12.5
CC(C)c1ccc(S(=O)(=O)N2CCc3nc(-c4ccccc4)sc3C2)cc1 | -98.1*
Cn1ncc2c(Nc3ccc(C(=O)O)cc3)ncnc21 | 4.7
O=C(NCc1cccc(Cl)c1)c1c(O)c2cccnc2n(-c2ccccc2)c1=O | -83.1*
CN(C)CCC=C1c2ccccc2CCc2ccccc21 | -74.8*!
Cc1cc(C(=O)N2CCC(c3cc4c(ncn4C)c(NCC4CC4)n3)CC2)ccc1Cl | -85.0*
Cn1cc(CN2CCC3(CC2)CNC(=O)CO3)cn1 | -44.9
Cc1ccccc1C1CC(=O)c2cnc3[nH]n(-c4ccccc4)c(=O)c3c2C1 (centres undefined) | -90.9*
COc1cccc(CNC(=O)N2CCc3nc(-c4ccccc4)sc3C2)c1 | 32.7
Cc1ccc(NC(=O)c2nnn(Cc3nc(-c4cccc(Cl)c4)oc3C)c2C)c(Cl)c1 | -2.8
COCc1nc(N2CCCC(Oc3ccc(F)cc3)C2)c2cnn(C)c2n1 (centres undefined) | 15.2
CSc1ccc(Cl)c(C(=O)Nc2ccc3c(c2)CCC(=O)N3)c1 | -25.4
CCOc1ccc(CC(=O)NCCc2sc(-c3ccc(F)cc3)nc2C)cc1 | -93.2*
CCOc1ccc(C2c3[nH]c4ccccc4c3CCN2C(=O)c2ccc(OC)c(OC)c2)cc1 (centres undefined) | i
Cc1noc(C)c1CCC(=O)N1CCCC(n2nnc3cc(F)ccc32)C1 (centres undefined) | 17.2
CO[C@H]1CN(C)C(=O)c2cc(NC(=O)c3cnccn3)ccc2OC[C@@H](C)NC[C@H]1C | 110.3
COC(=O)C1CCN(S(=O)(=O)c2cc3c4c(c2)CCC(=O)N4CCC3)CC1 | 0.9
CC(C)c1noc(C2CCCN(C3CCC4(CCNCC4)CC3)C2)n1 (centres undefined) | -5.8
SMILES | Tg IFNy HTS
CCOc1ccc(C2c3[nH]c4ccccc4c3CCN2C(=O)c2ccc(F)cc2)cc1 (centres undefined) | -88.7*
Cc1noc(-c2ccnc(-n3ncc(C(=O)NCCc4c[nH]c5ccccc45)c3C)c2)n1 | 3.1
Cc1ccc(N2CCCC2=O)cc1S(=O)(=O)NC(=O)C1Cc2ccccc2CN1 (centres undefined) | 27.7
CCCC(=O)N1CCC(N2CCC3(CCOCC3)CC2)CC1 | 5.3
Cc1ccc(-c2coc(-c3ccc(NS(=O)(=O)c4ccc(Br)cc4)cc3)n2)cc1C | 51.0
Cc1occc1C(=O)N1CCOCC2(CCN(c3ncccn3)C2)C1 (centres undefined) | -3.2
Cc1nc(C)c(C(=O)N2CCC2c2ccc(F)cc2)s1 (centres undefined) | -31.9
CCC(=O)OCC(=O)[C@@]1(OC(=O)CC)[C@@H](C)C[C@H]2[C@@H]3CCC4=CC(=O)C=C[C@]4(C)[C@@]3(Cl)[C@@H](O)C[C@@]21C | -74.4*!
O=C(CNC(=O)c1ccc(Cl)cc1)NO | 16.5
CCc1nc(OCC(=O)Nc2ccc(C(C)C)cc2)c2ccccc2n1 | 5.0
COc1ccc(-c2nc(NCc3ccc(C)cc3)c3ccccc3n2)cc1 | -45.7
CN(C)C(=O)[C@]12CCCN(C(=O)c3ccccn3)C[C@@H]1CN(c1ccccn1)C2 | 4.2
COc1ccc(C2c3[nH]c4ccccc4c3CCN2C(=O)c2ccc(Br)cc2)cc1 (centres undefined) | -88.8*
c1ccc(Nc2cccc3c(Nc4ccccc4)cccc23)cc1 | 14.4
O=C(CN1C(=O)CNC1=O)N1CCC(c2[nH]ncc2-c2cccc(F)c2)CC1 | 58.6
C=C(C)[C@@H]1CC=C(CN2CCCN(C(=O)COC)CC2)CC1 | -11.2
COc1ccc(C(=O)N2CCc3[nH]cnc3C23CCCCC3)cc1 | -6.2
CCc1ccc(CNC2CCc3[nH]c(=O)ccc3C2)o1 (centres undefined) | 110.3
COc1ccccc1N1CCN([C@H]2CN(C(=O)c3ccc[nH]3)C[C@@H]2O)CC1 | -4.3
Cc1n[nH]c(C)c1CCc1nnc(SCC(=O)O)n1C | -41.5
C[C@@H]1CN([C@H](C)CO)C(=O)c2cc(NS(=O)(=O)c3cn(C)cn3)ccc2O[C@H]1CN(C)C(=O)Nc1cccc2ccccc12 | -1.1
COCC1c2c(cnn2CC2CC2)CCN1C(=O)Cc1ccccc1F (centres undefined) | 1.6
Cc1cnc(N2CC[C@@H](N3CCOCC3)[C@H]2Cc2cnn(C)c2)nc1 | -2.0
CN(C)CC(=O)N1CCN(c2ccc3ccc(C(=O)NCc4cccs4)cn23)CC1 | 9.2
COCC(=O)N1CCCN(Cc2cccn2-c2ccc(Cl)cn2)CC1 | -2.8
c1cc(-c2nc(-c3ccc4c(c3)OCCCO4)cs2)on1 | 215.8
CCOCCCNC(=O)Cn1ncc2c(N3CCN(c4ccccn4)CC3)ncnc21 | 85.4
Cc1nc(CN2CC[C@@H]3[C@H]2CCN3S(C)(=O)=O)cs1 | -16.2
CCc1nnc(NC(=O)c2ncoc2-c2cccs2)s1 | -9.7
